Source: the supplement of paper PMC8007513
Counter-ions that a name gives are not always drawn. ± gives the standard error. Screen size: about 1,300 compounds; about 75 (6%) showed an effect of 50% or more. What follows is part of a selection rich in strong results, with near analogues and random picks from the rest.

System: Trichoderma virens ATCC 9645
Test: growth yield (OD600) relative to untreated control; higher = less growth inhibition
Settings: compound concentration: 100 uM
Outline: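 Spores of Trichoderma virens ATCC 9645, taken from potato dextrose agar plates grown for 7 days, were suspended at 15,000 spores ml^−1 in potato dextrose broth. In 96-well plates, 100 μl aliquots held library compounds at 100 μM final, either alone or together with a biocide at 200 ng ml^−1, and were grown at 30 °C. A BioTek EL800 read OD600 at 40 h and 72 h. Growth values are given relative to the control lacking both agents and are means of duplicate screens.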

| Compound | growth yield (40 h) | growth yield (72 h) |
| --- | --- | --- |
| CN1CC2c3ccccc3Oc3ccc(Cl)cc3C2C1 (stereo unspecified) [Asenapine maleate] | 100 ± 1.3% | 106 ± 1.3% |
| Cc1ccc2c(c1)c1c3n2CCNC3CCC1 (stereo unspecified) [Pirlindole mesylate] | 101 ± 1.1% | 104 ± 2.5% |
| CN(C)C(=N)NC(=N)N [Metformin hydrochloride] | 105 ± 7.2% | 103 ± 5.3% |
| Nc1nc(NC2CC2)c2ncn([C@H]3C=C[C@@H](CO)C3)c2n1 [Abacavir Sulfate] | 97.2 ± 2.5% | 98.48 ± 0.1% |
| C[C@H]1c2cccc(O)c2C(=O)C2=C(O)[C@]3(O)C(=O)C(C(N)=O)=C(O)[C@@H](N(C)C)[C@@H]3[C@@H](O)[C@@H]21 [Doxycycline hydrochloride] | 93.2 ± 1.8% | 92.7 ± 2.7% |
| CC1CC(OC(=O)c2ccccc2O)CC(C)(C)C1 (stereo unspecified) [Homosalate] | 109 ± 3.2% | 105.8 ± 0.32% |
| CN(C)CCOC(c1ccc(Cl)cc1)c1ccccn1 (stereo not drawn) [Carbinoxamine maleate salt] | 97.7 ± 4.3% | 97.8 ± 2.6% |
| COc1cc2ncnc(Nc3ccc(F)c(Cl)c3)c2cc1OCCCN1CCOCC1 [Gefitinib] | 7.47 ± 0.16% | 6.29% |
| N=C(N)c1ccc(OCCCCCOc2ccc(C(=N)N)cc2)cc1 [Pentamidine isethionate] | 1.91 ± 0.95% | 1.78 ± 0.52% |
| CC1=C(CC(=O)O)c2cc(F)ccc2/C1=C\c1ccc([S+](C)[O-])cc1 (stereo unspecified) [Sulindac] | 90.1 ± 1.1% | 86.31 ± 0.73% |
| CC[C@H]1OC(=O)C[C@@H](O)[C@H](C)[C@@H](O[C@@H]2O[C@H](C)[C@@H](O[C@H]3C[C@@](C)(O)[C@@H](O)[C@H](C)O3)[C@H](N(C)C)[C@H]2O)[C@@H](CC=O)C[C@@H](C)C(=O)/C=C/C(C)=C/[C@@H]1CO[C@@H]1O[C@H](C)[C@@H](O)[C@@H](OC)[C@H]1OC [Tylosin] | 95.94 ± 0.32% | 94.2 ± 1.9% |
| CCCCNc1ccc(C(=O)OCCOCCOCCOCCOCCOCCOCCOCCOCCOC)cc1 [Benzonatate] | 92.1 ± 2.5% | 89.1 ± 2.1% |
| OCCN1CCN(CCCN2c3ccccc3Sc3ccc(Cl)cc32)CC1 [Perphenazine] | 59.1 ± 5.1% | 113 ± 14% |
| CC[N+](CC)(CC)CCC(O)(c1ccccc1)C1CCCCC1 (stereo not drawn) [Tridihexethyl chloride] | 103 ± 6.3% | 101 ± 4.5% |
| Cc1noc(NS(=O)(=O)c2ccc(N)cc2)c1C [Sulfisoxazole] | 87.4% | 96.2 ± 1.8% |
| Cc1cc(C(C)(C)CC(C)(C)C)ccc1OCCOCC[N+](C)(C)Cc1ccccc1 [Methyl benzethonium chloride] | 1.43 ± 0.79% | 0.944 ± 0.52% |
| COc1ccc(OC)c(C(O)CNC(=O)CN)c1 (stereo unspecified) [Midodrine hydrochloride] | 101.8 ± 0.16% | 105 ± 0.73% |
| CC(=O)N(CC(C)C(=O)O)c1c(I)cc(I)c(N)c1I (stereo not drawn) [Iocetamic acid] | 107 ± 1.6% | 104 ± 1.1% |
| CCN(CC)CCNc1ccc(CO)c2sc3ccccc3c(=O)c12 [Hycanthone] | 118 ± 4.1% | 114.7 ± 0.63% |

| Compound | growth yield (40 h) | growth yield (72 h) |
| --- | --- | --- |
| N[C@@H]1CCCCN(c2c(F)cc3c(=O)c(C(=O)O)cn(C4CC4)c3c2Cl)C1 [Besifloxacin hydrochloride] | 93.4 ± 6.3% | 91.6 ± 8.3% |
| Cc1ncc([N+](=O)[O-])n1CC(O)CCl (stereo not drawn) [Ornidazole] | 99.8 ± 2.9% | 103 ± 2.3% |
| COc1ccc(C(=O)c2ccccc2O)c(O)c1 [Dioxybenzone] | 22.2% | 45.1 ± 2.7% |
| CCN1CCCC(OC(=O)C(c2ccccc2)c2ccccc2)C1 (stereo unspecified) [Piperidolate hydrochloride] | 106 ± 0.79% | 105 ± 1.8% |
| CC(C)(O/N=C(\C(=O)N[C@@H]1C(=O)N2C(C(=O)[O-])=C(C[n+]3ccccc3)CS[C@H]12)c1csc(N)n1)C(=O)O [Ceftazidime pentahydrate] | 102% | 102 ± 1.1% |
| CC(C)NCC(O)c1cc(O)cc(O)c1 (stereo unspecified) [Metaproterenol sulfate, orciprenaline sulfate] | 99.1 ± 1.6% | 99.95 ± 0.1% |
| C#C[C@]1(O)CC[C@H]2[C@@H]3CCC4=Cc5oncc5C[C@]4(C)[C@H]3CC[C@@]21C [Danazol] | 83.39 ± 0.79% | 87.15 ± 0.32% |
| Cc1onc(-c2ccccc2)c1-c1ccc(S(N)(=O)=O)cc1 [Valdecoxib] | 107 ± 11% | 104 ± 8.3% |
| Clc1ccc(CSC(Cn2ccnc2)c2ccc(Cl)cc2Cl)cc1 (stereo unspecified) [Sulconazole nitrate] | 2.22 ± 0.64% | 1.78 ± 0.52% |
| O=c1[nH]c(=O)n([C@H]2C[C@H](O)[C@@H](CO)O2)cc1F [Floxuridine] | 11.1 ± 3.8% | 46.3 ± 9.3% |
| N=C(NCCCCCCNC(=N)NC(=N)Nc1ccc(Cl)cc1)NC(=N)Nc1ccc(Cl)cc1 [Chlorhexidine] | 2.7 ± 1.4% | 2.31 ± 0.84% |
| Cc1cc(N)c2ccccc2[n+]1CCCCCCCCCC[n+]1c(C)cc(N)c2ccccc21 [Dequalinium dichloride] | 2.54 ± 1.6% | 2.2 ± 1.4% |
| O=C(O)C[C@H](O)C[C@H](O)/C=C/c1c(C2CC2)nc2ccccc2c1-c1ccc(F)cc1 [Pitavastatin calcium] | 4.13% | 2.94% |
| CC[C@@H]([C@H](C)O)n1ncn(-c2ccc(N3CCN(c4ccc(OC[C@@H]5CO[C@@](Cn6cncn6)(c6ccc(F)cc6F)C5)cc4)CC3)cc2)c1=O [Posaconazole] | 8.9 ± 8.9% | 5.77 ± 5.6% |
| Clc1ccc(CCC(Cn2ccnc2)Sc2c(Cl)cccc2Cl)cc1 (stereo unspecified) [Butoconazole nitrate] | 3.49% | 2.31% |
| CN(C)[C@@H]1C(O)=C(C(N)=O)C(=O)[C@@]2(O)C(O)=C3C(=O)c4c(O)cccc4[C@@](C)(O)[C@H]3C[C@@H]12 [Tetracycline hydrochloride] | 95.9% | 76.2 ± 15% |
| CCC(C)(C)C(=O)O[C@H]1C[C@@H](C)C=C2C=C[C@H](C)[C@H](CC[C@@H]3C[C@@H](O)CC(=O)O3)[C@H]21 [Simvastatin] | 103 ± 1.3% | 96.2 ± 4.5% |
| CC(C)c1c(C(=O)Nc2ccccc2)c(-c2ccccc2)c(-c2ccc(F)cc2)n1CC[C@@H](O)C[C@@H](O)CC(=O)O [Atorvastatin] | 106% | 85.1 ± 10% |
| CC1(C)O[C@@H]2C[C@H]3[C@@H]4C[C@H](F)C5=CC(=O)C=C[C@]5(C)[C@H]4[C@@H](O)C[C@]3(C)[C@]2(C(=O)CO)O1 [Flunisolide] | 100.5 ± 0.48% | 96.5 ± 1.3% |
